# Test results taken from paper PMC4336329 (PLoS ONE, 2015).
# The campaign covered roughly 310,000 compounds. About 2,200 (0.71%) showed an effect of 50% or more. Effects have a minus sign here. The entries come from a sample that favours strong results as a whole.
# Biological target: human ether-à-go-go-related gene (hERG) potassium channel (human, UniProt Q12809)
# Assay: primary screen, population patch clamp on CHO cells stably expressing hERG; higher = less effect of the substance
# human ether-à-go-go-related gene (hERG) potassium channel, sequence (Q12809 whole entry, looked up): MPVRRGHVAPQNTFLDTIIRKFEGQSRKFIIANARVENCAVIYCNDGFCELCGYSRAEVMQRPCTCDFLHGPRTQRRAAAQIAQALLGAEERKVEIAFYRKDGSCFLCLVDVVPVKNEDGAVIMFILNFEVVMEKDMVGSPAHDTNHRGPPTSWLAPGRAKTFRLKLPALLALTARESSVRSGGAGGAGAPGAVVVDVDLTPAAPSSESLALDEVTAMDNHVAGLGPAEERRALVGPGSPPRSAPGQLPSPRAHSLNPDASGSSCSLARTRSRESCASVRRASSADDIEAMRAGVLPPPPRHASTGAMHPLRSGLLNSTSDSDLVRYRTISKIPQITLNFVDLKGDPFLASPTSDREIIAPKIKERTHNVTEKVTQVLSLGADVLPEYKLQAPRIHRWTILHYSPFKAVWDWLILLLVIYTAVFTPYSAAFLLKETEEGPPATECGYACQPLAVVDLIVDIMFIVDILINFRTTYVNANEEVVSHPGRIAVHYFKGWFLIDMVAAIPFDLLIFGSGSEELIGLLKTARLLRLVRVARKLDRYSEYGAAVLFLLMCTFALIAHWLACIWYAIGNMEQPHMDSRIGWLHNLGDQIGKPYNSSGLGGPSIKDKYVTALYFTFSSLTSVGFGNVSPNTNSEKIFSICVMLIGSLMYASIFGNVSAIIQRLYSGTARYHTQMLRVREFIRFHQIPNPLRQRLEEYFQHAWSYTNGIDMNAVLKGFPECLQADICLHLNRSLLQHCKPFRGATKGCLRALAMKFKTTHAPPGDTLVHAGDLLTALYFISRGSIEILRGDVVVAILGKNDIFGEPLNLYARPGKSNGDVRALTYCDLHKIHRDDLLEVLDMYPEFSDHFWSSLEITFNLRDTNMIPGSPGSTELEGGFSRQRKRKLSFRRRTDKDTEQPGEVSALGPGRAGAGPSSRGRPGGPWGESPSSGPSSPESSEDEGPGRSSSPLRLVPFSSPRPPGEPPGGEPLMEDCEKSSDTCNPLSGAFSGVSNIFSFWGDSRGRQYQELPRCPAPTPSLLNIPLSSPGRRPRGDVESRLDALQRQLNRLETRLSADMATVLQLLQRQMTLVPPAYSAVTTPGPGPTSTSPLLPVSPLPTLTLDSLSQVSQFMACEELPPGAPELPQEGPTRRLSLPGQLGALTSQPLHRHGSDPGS
row,SMILES,"hERG current change (%, negative = inhibition) at 1uM [%]"
1,OCC1(CCOc2ccccc2)CCN(Cc2ccccc2OC(F)F)CC1,-54.4
2,CCOc1ccc(C(C)=O)cc1CN1C(=O)NC2(CCCCCC2)C1=O,13.5
3,CCOC(=O)C1CCCN(C(=O)c2cc(-c3ccccc3)on2)C1 (centres unmarked),3.94
4,Cc1[nH]c(-c2ccc(F)cc2)cc1C(=O)N1CCN(c2ccccc2)CC1,-29
5,COc1ccc(CCC(C)N2CCC(CO)(Cc3ccccc3)CC2)cc1 (centres unmarked),-31.6
6,COc1cccc(Nc2nnc(Cc3cccnc3)c3ccccc23)c1,-83.2
7,COCCn1c(=N)c(C(=O)NCc2ccco2)cc2c(=O)n3cc(C)ccc3nc21,-92
8,CCCn1c(N)c(C(=O)CSc2nnc3n2CCCCC3)c(=O)[nH]c1=O,4.02
9,CCCc1cc(C(=O)Nc2cc(Br)ccc2O)no1,18.4
10,O=c1[nH]c(SCc2ccccc2)nc2c1cnn2-c1ccc(F)cc1,4.7
11,CC(=O)Nc1ccc(NC(=O)CSc2nccn2Cc2ccccc2)cc1,10.5
12,COc1ccc(S(=O)(=O)N2CCCC2CNC(=O)C(=O)NC2CCCCCC2)cc1 (centres unmarked),-3.96
13,CCN(c1ccccc1)c1nc(=O)c2cccnc2s1,5.88
14,Cn1c(CN2CCCCC2)nc2cc(NS(=O)(=O)c3ccc(Cl)cc3)ccc21,-9.75
15,CCc1nc(SCC(=O)NCc2ccc(F)cc2)c2c(=O)n(C)c(=O)n(C)c2n1,11.2
16,Cc1nc2ccccc2c(=O)n1NC(=O)/C=C/c1ccc(Br)cc1,2.25
17,COc1ccc(CCNC(=O)CO/N=C/c2cc3c(cc2Br)OCO3)cc1OC,14.5
18,O=C(Nc1ccccc1)/C(=C\c1cccs1)NC(=O)c1ccccc1,14.9
19,CC(=O)Nc1ccc(-c2nnc(SCc3ccccc3C#N)n2C)cc1,-5.5
20,COc1ccc(CC(=O)N2CCN(S(=O)(=O)c3cc(Cl)ccc3Cl)CC2)cc1,14
21,Cc1cccc(NC(=O)CN2CCN(C(=O)C3CCC3)CC2)c1C,-7.56
22,O=C(COC(=O)CN1C(=O)c2ccccc2C1=O)Nc1cccc(F)c1,5.95

row,SMILES,"hERG current change (%, negative = inhibition) at 1uM [%]"
1,CCOC(=O)c1c(NC(=O)Cc2ccccc2)sc2c1CCN(C)C2.Cl,-19.2
2,CN(C)C(=O)C1C2NC(=S)N(c3ccccc3)C1(C)Oc1ccccc12 (centres unmarked),2.05
3,COCCN(C(=O)CSc1nc(-c2ccccc2)cn1N)c1c(N)n(Cc2ccccc2)c(=O)[nH]c1=O,3.04
4,CNC(=S)NC1CC2CCCC(C1)N2Cc1ccc(C)cc1 (centres unmarked),-4.5
5,Cc1ccc(C(=O)CN2C(=O)NC3(CCOc4ccccc43)C2=O)s1 (centres unmarked),2.46
6,COc1ccc(-c2noc(CCC(=O)NCCCN3CCC(Cc4ccccc4)CC3)n2)cc1,-84.9
7,COCCNC(=O)c1ccccc1NC(=O)c1ccc(OC)c(OC)c1,4.05
8,CCCS(=O)(=O)c1c(S(=O)(=O)CCC)c2cnccn2c1C(=O)c1ccc(CC)cc1,0.628
9,CCCN(CCC)CCCNC(=O)c1cn(CC)c2ccc(S(=O)(=O)N3CCc4ccccc4C3)cc2c1=O,-47.9
10,c1ccc(SCCOCCN2CCc3ccccc3C2)cc1,-62.7
11,COc1ccccc1N1CCN(Cc2ccc(SC)cc2)CC1.O=C(O)C(=O)O,-53.8
12,CC(C)=CC(=O)N1CCCC(N2CCN(c3ccc(F)cc3)CC2)C1 (centres unmarked),19.1
13,CN(C)CCCN(C(=O)C1COc2ccccc2O1)c1nc2cc3c(cc2s1)OCO3.Cl (centres unmarked),-21.3
14,CCOc1ccc(CN2CCN(Cc3ccon3)CC2CCO)cc1 (centres unmarked),-33.5
15,O=C(COc1ccccc1[N+](=O)[O-])NCC1(N2CCCCC2)CCCCC1,-4.91
16,CC(OC(=O)CCCC(=O)Nc1ccc(F)cc1)C(=O)c1ccccc1 (centres unmarked),12.7
17,NS(=O)(=O)c1cccc(NC(=O)CCCC2CCCCC2)c1,7.26
18,CCCc1cc(=O)[nH]c(SCC(=O)NC)n1,-0.511
19,CCN(CC(=O)Nc1ccc(NC(C)=O)cc1)C(=O)COc1ccc(C(=O)c2ccccc2)cc1,10.3
20,COC(=O)C1=C(C(=O)OC)SC2(S1)C(C(=O)OC)=C(C(=O)OC)SC1=C2c2cccc(C)c2NC1(C)C,-79.1
21,O=C(Nc1c2c(nn1-c1ccc([N+](=O)[O-])cc1)CS(=O)(=O)C2)c1ccco1,-24.1
22,Cc1cccn2c(=O)c3cc(C(=O)NCC4CCCO4)c(=N)n(CC4CCCO4)c3nc12 (centres unmarked),-84.8

row,SMILES,"hERG current change (%, negative = inhibition) at 1uM [%]"
1,O=C(Nc1ccc(NC(=O)c2cccc([N+](=O)[O-])c2)cc1)c1cccc([N+](=O)[O-])c1,9.44
2,COc1ccc(NC(=O)Cn2nnc(C(=O)NCCc3ccc(OC)c(OC)c3)c2N)c(OC)c1,-1.5
3,Cc1cccc(C(=O)Nc2cccc3cccnc23)c1,17.4
4,O=C(CNc1ccc(F)cc1)N/N=C/c1c(O)ccc2ccccc12,6.94
5,CCCCCn1c(CCCNC(=O)CC)nc2ccccc21,-52.3
6,O=C(NNC(=O)c1cccs1)c1ccc(Cl)cc1,9.36
7,COc1ccc(C(=O)NC2CC2)cc1OC1CCN(Cc2ccc(F)cc2Cl)CC1,-62
8,C=CC[N+]1(CC=C)CCOCC1.[Br-],34.2
9,CC1CCCC(NC(=O)CSc2nnnn2C)C1C (centres unmarked),13.2
10,COc1ccc(C(=O)NC2CC3CCCC(C2)N3CC(C)C)cc1 (centres unmarked),-13.5
11,COc1cc2c(cc1OC)CN(c1nc(CN3CCCCC3)nc3sc4c(c13)CCCC4)CC2,-57.3
12,NC(=O)Cn1cnc2nc3n(c2c1=O)CCC3,-2.24
13,Cc1ccc(NC(=S)NNC(=O)Cn2nc(C(F)F)cc2C(F)F)cc1,13.6
14,Cc1ccc(COc2coc(CN3CCN(C(=O)c4ccco4)CC3)cc2=O)cc1,-16.4
15,COC(=O)c1ccccc1NC(=S)NC(=O)c1ccc2c(c1)OCO2,20.6
16,Cc1cc(C)nc(-n2nc(C)cc2NC(=O)CN2CCc3ccccc3C2)n1,-26.4
17,CCc1ccc(CN2CCC(N3CCC(C(=O)N4CCCC4)CC3)CC2)o1,-28.3
18,COc1cccc(C2=NOC(C(=O)N3CCN(C(=O)c4ccco4)CC3)C2)c1 (centres unmarked),-16.3
19,CCCOc1cccc(C(=O)N(Cc2ccco2)C2CCS(=O)(=O)C2)c1 (centres unmarked),3.56
20,C/C=C(/C)C(=O)OC1c2c(ccc3ccc(=O)oc23)OC(C)(C)C1OC(C)=O (centres unmarked),-36.9
21,Cc1c(C(=O)N(CCc2ccccc2)Cc2ccccc2)cccc1[N+](=O)[O-],12.7
22,COc1ccc(N2CCN(c3nc(=S)n(-c4ccccc4)c(C)c3C(C)=O)CC2)cc1,10.2

row,SMILES,"hERG current change (%, negative = inhibition) at 1uM [%]"
1,CCOc1ccc(CN2CCN(Cc3cccn3-c3cccnc3)CC2CCO)cc1 (centres unmarked),-86.3
2,CCCCCC(=O)Nc1cccc(-c2nc3ncccc3o2)c1,0.93
3,COc1ccc(N2CCN(c3ncnc4c3cnn4-c3ccc(C)cc3C)CC2)cc1,13.6
4,OC1(c2cccc(C(F)(F)F)c2)CCN(CCN2CCCCC2)CC1,16.2
5,CN(C)S(=O)(=O)c1cccc(-c2nnc(SCc3ccc4c(c3)OCCO4)o2)c1,-0.0123
6,COc1ccc(-n2c(Cc3cccn3C)nnc2SCC(=O)Nc2cc(Cl)ccc2OC)cc1,-50.9
7,CN(C)CCCN(C(=O)c1ccc2c(c1)OCCO2)c1nc2ccc(Cl)cc2s1.Cl,-3.81
8,CC1=NN(C(C#N)c2ccccc2C)C(c2ccccc2)C1 (centres unmarked),9.72
9,Cc1ccc(C(=O)NC2CCN(S(=O)(=O)c3ccc(F)cc3)CC2)cc1,9.73
10,Cc1[nH]c2ccccc2c1/C=C/c1nc2ccccc2c(=O)n1-c1ccc([N+](=O)[O-])cc1,-1.09
11,CCc1ccc(CN2CCC(n3nccc3NC(=O)c3ccccc3C)CC2)cc1,-85.1
12,Cc1cc(NC(=O)c2ccc3c(c2)C(=O)N(C)C3=O)no1,16.4
13,Br.CC1(C(=O)CSc2n[nH]c(-c3ccccc3Cl)n2)CCC(=O)O1 (centres unmarked),8.24
14,COc1cccc(NC(=O)Cn2nc(Cc3cccnc3)c3ccccc3c2=O)c1,-8.3
15,CCNC(=O)CN(C1CCCCC1)S(C)(=O)=O,1.29
16,CN(CC1CCCN(CCc2cccc(C(F)(F)F)c2)C1)C(=O)c1ccco1 (centres unmarked),-38.3
17,O=C(c1ccco1)N1CCN(c2ccc(Cl)cc2)CC1,-5.03
18,Cc1c(CC(=O)N2C[C@H]3C[C@@H](C2)c2cccc(=O)n2C3)c(=O)oc2cc3occ(C(C)(C)C)c3cc12,-56.8
19,CC1C(=O)NC(=O)C1c1ccccc1 (centres unmarked),13.3
20,CCOc1cc(-c2nc3cc(C)ccn3c2NCC2CCCO2)ccc1O (centres unmarked),-47.3
